# ± gives the standard deviation.
# Test system: MILI (PIWIL2) piRISC loaded with L1MC piRNA (26 nt)
# Test: pre-steady-state target cleavage rate (min^-1); guide: L1MC piRNA 5'p-UAACUAAAUACUAUGCAAGCUGUAGG; MIWI and MILI are mouse PIWI proteins and EfPiwi is from a freshwater sponge; tags in brackets are library labels; higher = faster piRNA-guided slicing of the target
# Conditions: auxiliary factor: 500 nM mouse GTSF1
# In short: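 Sequencing of uncleaved targets, normalised to depth and to weakly complementary targets, was the readout of this Cleave-'n-Seq assay. A transcribed, DNA-blocked target RNA library (0.1 nM) was mixed with 1 nM active affinity-purified piRISC carrying one synthetic guide, with or without 500 nM GTSF1 partner protein, in HEPES–potassium acetate buffer at 33 °C for 0–8 or 0–960 min. Three trials were pooled, k3 was capped at 0.0001 min^-1, and a burst-and-steady-state fit gave the pre-steady-state cleavage rate.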
row,Sequence,pre-steady-state target cleavage rate
1,UCCUGGAUGUCGAUGCAUAGUAUUGUAGUUA,0.0505 ± 0.016
2,UCCUCCUACAGCUUGCAUAGUUAAUUCAAA,0.0506 ± 0.016
3,UCCUCCUACAGCUUGCAUAGAUUUUACAAA,0.0174 ± 0.0071
4,UCCUGGAACAGCUUGCUAAGUAUUUAGUAA,0.0296 ± 0.01
5,UCCUGGAACAGCUUGCAUAGAUUUUACAAA,0.00713 ± 0.0045
6,UCCUCCUACAGCUUGCUAUGUAUUUAGUAA,0.021 ± 0.0069
7,UCCUGGAUGAGGAAGCAUAGUAUUUAGUAA,0.0509 ± 0.013
8,UCCUGGAUGUCCUUGCAUAGUAUAAUGUUA,0.0286 ± 0.011
9,UCCUCCUACAGCUUGCAUACAAUUUAGUUA,0.00727 ± 0.0046
10,UCCUGGAACAGCUUGCAUUGUAUUUACUUA,0.163 ± 0.028
11,UCCUCCUACAGCUAGCAUAGUAUUUUCAAA,0.137 ± 0.027
12,UCCUGGAUCAGCUUGCAUAGUAAAUUCAAA,0.0136 ± 0.0055
13,UCCUGGUACACGAUGCAUAGUAUUUAGUAA,0.186 ± 0.042
14,UCCUGGAUGUCCUUGCAUAGUAUUAAGAUA,0.00928 ± 0.0043
15,UCCUGGAACACCUUGCAUAGUAUUUAGUAA,0.17 ± 0.022
16,UCCUGGAUGUCGUUGCAUAGUAUUAUGUUA,0.156 ± 0.045
17,UCCUGGAUGUCCAUGCAUAGUAAUUAGUUA,0.0249 ± 0.0072
18,UCCUGGAUGUCGAAGCGUAGUAUUUAGUUA,0.00313 ± 0.0025
19,UCCUCCUACAGCUUGGUUAGUAUUUUCAAA,0.0137 ± 0.007
20,UCCUGCUACAGCUUGCAUACAUUUUAGUUA,0.0121 ± 0.0061
21,UCCUGGAUCAGCUUGGAUAGUAUUUACUUA,0.107 ± 0.026
22,UCCUGGAACAGCUUGCAUUGUAUUAAGUUA,0.163 ± 0.026
23,UCCUGGAUGAGCUUGCAUUGUUUUUAGUUA,0.0047 ± 0.0044
24,UCCUGGAUGUCGAAGCAUAGUAUUUAGGUA,0.00926 ± 0.0047

# From the supplement of paper PMC10338343
